High-throughput results as filed in PubChem BioAssay.
GC-B act = GC-B (human) receptor activation; P20594; HEK293-GC-B cells, CNP EC30, cGMP TR-FRET; 0% at EC30 CNP, 100% saturating CNP; activation, % at 10 µM; hit rate 0.11% among 370,000;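 active = activation at 10 µM reaching about 35% in either raw or pattern-adjusted values, limit read from the data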
NadD block = NadD (S. aureus) enzyme inhibition; purified NadD enzyme, colorimetric absorbance read-out; hit rate 0.78% among 360,000; AID 602399; inhibition, % at 20 µM; in the data active = inhibition above about 26%
GC-A act = GC-A (human) enzyme activation. HEK293 GC-A cells, cGMP TR-FRET, EC30 ANP; 0% at EC30 ANP, 100% saturating ANP. activation, % at 10 µM. hit rate 0.14% among 370,000; in the data active = activation above about 40%
Neddyl block = inhibitors of human cullin neddylation; P61081+Q13564; TR-FRET cullin neddylation, biochemical; inhibition, % at 25 µM; hit rate 0.58% among 360,000; AID 651699; in the data active = inhibition above about 36%
Neddyl conf = cullin neddylation inhibition, confirmation; TR-FRET cullin neddylation biochemical assay; AID 652217; calls only at 25 µM; hit rate 13% among 1,800; shares compounds with Neddyl block; in the data active = inhibition above about 40%;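 also: neddylation substrate is the cullin 1 ring ligase complex with SKP2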
Starred values were filed as active, the others as inactive; i = inactive; . = not tested or not shown; + = active, no number. Shown are actives, neighbours in structure and some others; about 1.5% of the full set was active somewhere.

SMILES	GC-B act	NadD block	GC-A act	Neddyl block	Neddyl conf
Cc1c(C(=O)NCC2CCCO2)oc2ccc3c(c12)C(=O)CC(C)(C)O3 (configuration not stated)	12.9	-5.0	13.6	37.4*	.
CCC(CC)C1=NN2C(=N)/C(=C\c3cc(C)n(-c4cccc(C)c4)c3C)C(=O)N=C2S1	5.0	41.3*	-3.7	.	.
CCOC(=O)Cc1csc(NC(=O)c2cc(=O)c3ccccc3o2)n1	1.0	-1.0	-1.3	-27.9	.
O=C1NC(c2ccccc2)=C(c2ccc3ccccc3n2)C(c2ccccc2)N1 (configuration not stated)	-17.8	1.8	-31.4	43.9*	i
O=C(NCC1CCCO1)c1cc2ccccc2cc1O (configuration not stated)	-3.5	2.2	4.2	31.1	.
Cc1ccccc1CSc1nc2n(n1)C(c1cccs1)C1=C(CCCC1=O)N2 (configuration not stated)	1.4	-5.7	-0.9	38.7*	.
CCOC(=O)/C(=C\Nc1ccccc1C(F)(F)F)Sc1ncc(C(F)(F)F)cc1Cl	-4.1	-3.6	0.1	9.6	.
CCN1C(=O)[C@@H]2[C@@H]3CN(S(=O)(=O)c4ccc(C)cc4)[C@@H](c4ccccc4)[C@@H]3C(=O)C[C@@H]2C1=O	-0.6	-5.0	1.6	-0.3	.
CCOC(=O)c1nc(C)sc1-c1ccnn1S(=O)(=O)c1cccc(Cl)c1	2.7	-11.2	3.1	75.9*	i
CCSc1nc(-c2ccccc2)c(-c2ccccc2)n1CC(O)CO (configuration not stated)	-4.7	-5.0	-8.8	43.9*	i
COc1cc(C(=O)Nc2ccc3oc(-c4cccnc4)nc3c2)cc(OC)c1OC	-0.7	-2.2	6.5	25.9	.
CCOc1ccc(-c2cc(C(C)=O)c3n(c2=O)CCC3)cc1	-4.7	.	-2.8	.	.
COc1cccc(N(C(=O)c2snc(C(N)=O)c2N)C(C(=O)NCC2CCCO2)c2ccc3ncccc3c2)c1 (configuration not stated)	-18.4	5.5	-33.6	45.2*	+
CCSC1=C(C#N)C(CC(C)C)C2=C(CCCC2=O)N1 (configuration not stated)	-0.5	7.7	1.7	37.7*	i
Cc1cc(=O)oc2cc(NC(=S)NNC(=O)c3c(Cl)cnn3C)ccc12	-4.7	1.0	-2.9	52.3*	i
Cc1ccc(O)c(C(=O)c2cnn(C(=O)Cc3csc(C)n3)c2)c1	-3.5	1.5	-2.0	26.2	.
CCCn1c(SCC(=O)NCc2ccc(OC)cc2)n[nH]c1=O	2.0	-7.0	0.3	5.8	.
Cc1ccc(-c2cc(C(=O)NN=Cc3cccc4ccccc34)[nH]n2)cc1C	-10.0	.	-2.2	.	.
CNc1nc(N)c([N+](=O)[O-])c(Nc2cccc(OC)c2)n1	-4.7	.	7.4	.	.
Cc1sc2nc3ccc(NCc4ccco4)nn3c(=O)c2c1C	0.3	1.4	7.0	38.8*	.
COc1ccc(CNC2CCCc3ccccc32)c(OC)c1 (configuration not stated)	-13.4	-4.4	-5.7	-1.7	.
CCOC(=O)C1CCCN(c2cc(C)nc3cc(-c4ccc(F)cc4)nn23)C1 (configuration not stated)	-4.1	3.0	-1.7	57.3*	i
C/C(=N\NC(=O)C1CC1)c1ccc(NC(=O)c2ccc(Br)o2)cc1	4.8	.	7.1	.	.
CC1CCN(S(=O)(=O)c2ccc3c(c2)C(=NO)c2cc(S(=O)(=O)N4CCC(C)CC4)ccc2-3)CC1	6.2	13.8	7.2	39.0*	i
COc1ccc(C(=O)CSc2nnc(-c3cccnc3)n2-c2ccc(C)cc2)cc1	-1.7	.	5.4	.	.
SMILES	GC-B act	NadD block	GC-A act	Neddyl block	Neddyl conf
O=C(COC(=O)CSc1nnc(-c2ccc(Cl)cc2)o1)NCc1ccc2c(c1)OCO2	4.5	-8.2	63.3*	-9.5	.
Brc1ccc2c(c1)C(c1ccc(N3CCOCC3)cc1)=NNC(c1cccs1)=N2	-5.5	28.6	-2.0	23.4	.
COC(=O)[C@]12C[C@H](CC(=O)NCCCN3CCCC3=O)C(=O)N(Cc3ccc(Cl)cc3Cl)C1=C[C@H](C(C)C)O[C@@H]2C1CC1	-10.0	.	-16.3	.	.
Cc1noc(C)c1S(=O)(=O)N1CCCc2nc(-c3ccccc3)ccc21	-2.6	.	-0.1	.	.
O=C(Nc1ccc(N2CCOCC2)cc1)c1ccc2nc(-c3ccco3)c(-c3ccco3)nc2c1	11.6	10.2	5.8	-22.2	.
CSc1ccccc1NC(=S)N/N=C/c1cccn1Cc1ccc(F)cc1	-2.0	4.0	0.4	46.6*	i
COc1ccccc1-c1cc(C(F)(F)F)nc(S(=O)(=O)CCCC(=O)Nc2cccnc2Cl)n1	4.9	-6.8	72.5*	25.2	.
CCC(=O)Oc1ccc(C(=O)Nc2ccc3c(c2)C(=O)N(C2CCCCC2)C3=O)cc1	-9.5	-1.6	-1.6	42.3*	i
CCC(=O)Nc1nnc(-c2ccncc2)s1	-0.2	0.1	-4.2	52.2*	.
COC(=O)[C@]12CCCCC=C1N(Cc1ccc(OC)cc1)C(=O)[C@@H]2CC(=O)NCCCCc1ccccc1	6.5	.	-4.4	.	.
COc1ccc(/C=C/C(=O)NC(=S)NNC(=O)c2cc(OC)c(OC)c(OC)c2)cc1OC	-1.4	-8.0	0.6	-0.2	.
CSc1ccc(/C=N/n2nnnc2N)cc1	0.4	0.6	-0.5	44.5*	+
COc1ccc(CNC(=O)c2cccc3c(-c4cccc(C(N)=O)c4)coc23)cc1OC	37.7*	-4.5	32.6	0.4	.
CC(C)c1ccc(/C=C/C2=NNC(=O)CC2)cc1	-4.4	1.4	-1.7	-11.7	.
O=C(N[C@H]1C[C@@H]2O[C@H](CO)CC[C@@H]2O[C@@H]1CCc1ccc(-c2cccnc2)cc1)c1cccc(F)c1	-1.3	.	-1.9	.	.
CCOC(=O)N1CCC(Nc2cc(C)nc3c(-c4ccccc4OC)c(C)nn23)CC1	11.9	6.9	6.8	40.3*	i
COc1cccc(/C=C/C(=O)OCC(=O)Nc2nnc(-c3ccccc3)o2)c1	.	6.9	.	47.4*	i
CN(N=Cc1ccccc1O)C(=O)c1ccccc1N	-7.9	.	0.4	.	.
COc1cc(/C=N/NC(=O)c2ccc(CSc3nc4ccccc4[nH]3)cc2)cc(OC)c1OC	4.5	5.8	6.6	48.5*	+
COc1ccc(C(=O)CCC(=O)N2CCN(c3ccc(N4CCOCC4)nn3)CC2)cc1	-6.0	2.5	-3.2	44.5*	.
c1ccc(Cn2c(SCc3cn4cccnc4n3)nnc2-c2ccco2)cc1	6.2	-0.5	-0.3	37.1*	i
Cc1cccc(N(C(=O)c2snc(C(N)=O)c2N)C(C(=O)NCC2CCCO2)c2ccc3ncccc3c2)c1 (configuration not stated)	-13.6	0.4	-28.7	47.6*	.
CCN(C(=O)CCc1nnc2ccc(NCc3ccco3)nn12)c1ccccc1	-6.3	4.8	-10.1	1.0	.
Cn1c(=O)c(=O)n(C)c2cc(S(=O)(=O)N3CCN(Cc4ccc(F)cc4)CC3)ccc21	-7.7	.	0.2	.	.
COc1cccc(C(=O)N[C@H](C(=O)N2CCC[C@H]2C(=O)NCc2ccccc2)C2CCCCC2)c1	-0.1	.	-2.2	.	.
O=C(NNC(=O)c1cc(-c2ccccc2)nc2ccccc12)c1csc(N2CCOCC2)n1	1.2	16.3	-3.8	-3.2	.
CCCCOc1ccc(C(=O)NC2CCCCN(C(C)C)C2=O)cc1 (configuration not stated)	-2.4	.	4.8	.	.
